Source: PubChem
Wee1 degr inh: Wee1 degradation inhibitors, primary screen, cell-based, HeLa, Wee1K328M-luciferase, luminescence; HeLa Luc-Wee1K328M stability; 100% = proteasome inhibitor MG132 effect; hit rate 1.2% among 220,000; AID 1321, 2008; reporter increase, % at 5 µM;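 active means activation above the mean of all tested compounds plus 3 SD, set per screening run, cut at about 8.8% in these data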;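 further: cells exposed to compound for 20 h before luminescence read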
Target sequence (P30291 whole entry K328M): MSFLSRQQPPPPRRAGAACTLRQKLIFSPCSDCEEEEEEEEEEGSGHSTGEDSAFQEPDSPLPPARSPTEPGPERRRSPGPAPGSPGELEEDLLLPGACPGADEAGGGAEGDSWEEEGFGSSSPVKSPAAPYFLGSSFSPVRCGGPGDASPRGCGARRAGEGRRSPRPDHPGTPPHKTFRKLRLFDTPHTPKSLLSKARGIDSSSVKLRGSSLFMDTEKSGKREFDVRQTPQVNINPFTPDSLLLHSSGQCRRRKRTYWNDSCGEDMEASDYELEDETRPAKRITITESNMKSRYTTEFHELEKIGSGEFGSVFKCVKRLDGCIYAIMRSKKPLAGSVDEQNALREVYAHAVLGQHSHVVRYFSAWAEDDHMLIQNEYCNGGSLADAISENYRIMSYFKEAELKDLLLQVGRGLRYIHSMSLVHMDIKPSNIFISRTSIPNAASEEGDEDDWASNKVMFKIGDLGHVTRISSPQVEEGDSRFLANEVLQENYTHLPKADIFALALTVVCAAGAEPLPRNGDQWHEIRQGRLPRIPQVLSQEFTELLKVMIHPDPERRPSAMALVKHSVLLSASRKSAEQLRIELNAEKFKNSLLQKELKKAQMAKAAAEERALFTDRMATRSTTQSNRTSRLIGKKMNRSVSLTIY
p97 ATPase inh: inhibitors of human p97 ATPase, primary screen, biochemical; Transitional endoplasmic reticulum ATPase (Homo sapiens), P55072; inhibition, % at 8 µM; recombinant p97 ATPase, Kinase-Glo ATP luminescence, 3 h; hit rate 0.42% among 220,000; in the data active means inhibition above about 15%
HSV replic up: enhancers of HSV replication in host cells, fold increase, host cell viability; maximum fold increase; hit rate 0.005% among 220,000; HSV replication augmentation in cells; AID 1956, 2009; in the data active means maximum fold increase above about 1.5; tested in PC3 cells
Hsp70 act: Hsp70 transcriptional activators, primary screen, cell-based, HeLa, Hsp70 promoter luciferase, luminescence, 10 µM. HeLa Hsp70 promoter luciferase reporter; scaled: vehicle 0, proteasome-inhibitor control 100%. activation, % at 10 µM. hit rate 0.04% among 200,000. AID 1203, 2008;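 active means activation above the mean across all tested compounds plus 3 SD, cutoff set per campaign, cut at about 5.5% in these data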
Redox H2O2 prof: compounds producing H2O2 with reducing agent – biochemical, NIH compound library profiling, artefact control for MLSCN library redox annotation, primary screen; DTT-dependent redox cycling H2O2, phenol red/HRP absorbance; 100% = 100 µM peroxide control, 0% = buffer; activation, % at 10 µM; hit rate 0.03% among 200,000; AID 878, 2007;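 active means activation of at least 50% relative to the plate's high and low controls in the primary single-dose screen; inactive means activation below 50%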;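 further: compound incubated with DTT at 0.8 mM final as the reducing agent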
Wee1 stab conf: Wee1 degradation inhibitors, confirmation, cell-based, HeLa, Wee1K328M-luciferase, luminescence, triplicate; shares compounds with Wee1 degr inh; HeLa Luc-Wee1K328M degradation; vehicle 0%, proteasome-blocked wells 100%; activation, % at 5 µM; hit rate 4% among 1,100; AID 1410, 2008; in the data active means activation above about 8.9%
A number is an active result; i = inactive; ? = inconclusive; nt = not tested or not shown. Rows were chosen to be rich in hits. Some 1.6% of all compounds tested hit in one or more screens of this group.

SMILES	Wee1 degr inh	p97 ATPase inh	HSV replic up	Hsp70 act	Redox H2O2 prof	Wee1 stab conf
Cc1ccnc(N/N=C/c2ccccc2)n1	17	i	i	i	i	i
CC(C)CC1c2[nH]c3ccccc3c2CCN1C(=O)c1cnccn1 (configuration not stated)	19	i	i	i	i	i
Cc1ccc(C(C(=O)NCc2ccco2)N(C(=O)CNC(=O)c2cccs2)c2c(C)cc(C)cc2C)cc1 (configuration not stated)	11	i	i	i	i	i
CCCn1c(=O)c(C(=O)NCc2ccncc2)c(O)c2ccccc21	i	i	i	i	i	nt
CCOC(=O)C1CCCN(c2c(N3CCN(c4cccc(Cl)c4)CC3)c(=O)c2=O)C1 (configuration not stated)	i	i	nt	i	i	nt
CN1CCN(c2ncnc3c2cnn3-c2ccc(Cl)cc2)CC1	13	i	i	i	i	i
CCN(CC)c1c(-c2ccccc2)c2cc(C)ccc2[nH]c1=O	i	i	i	i	i	nt
COc1ccc(Nc2nc(OC)nc(N3CCOCC3)n2)cc1	i	i	i	i	i	nt
Cc1csc(C(C#N)C(=O)c2ccncc2)n1 (configuration not stated)	i	i	nt	i	i	nt
CC1(C)Oc2ccc(NC(=O)c3ccco3)cc2O1	13	i	i	i	i	i
O=c1c2c(ncn2C2CCCC2)n(Cc2ccccc2)c(=O)n1CCOc1ccc(Br)cc1	i	i	i	i	i	nt
CN(/N=C/C=C/c1ccccc1)c1cc(=O)n(C)c(=O)[nH]1	i	i	i	i	i	nt
c1ccc(C2Nc3ccccc3-c3nc4ccccc4n32)cc1 (configuration not stated)	15.1	i	i	i	i	i
CNC(=O)c1ccccc1-c1cn(C)c2ccccc2c1=O	i	i	i	i	i	nt
COc1ccc(C2c3ccc(O)cc3Oc3ncn(Cc4ccccc4)c(=N)c32)cc1OC (configuration not stated)	19	i	i	nt	nt	i
Cn1c(O)c(C2=c3ccccc3=NC2=O)sc1=Nc1ccc(Cl)cc1	13	i	i	i	i	i
O=[N+]([O-])c1ccc(Cl)c(/C=N/N2CCN(Cc3ccccc3)CC2)c1	i	i	i	i	i	nt
CCc1cccc2c(C(=S)N3CCCC3)c[nH]c12	14	i	i	i	i	i
COC(=O)c1ccc(NS(=O)(=O)N(C)C)cc1	i	i	i	i	i	nt
Cc1csc(NC(=O)CSc2nnc(NC(=O)COc3ccccc3)s2)n1	i	i	i	i	i	nt
O=c1c(O)c(-c2ccc3c(c2)OCO3)oc2ccccc12	i	i	?	i	i	nt
COC(=O)c1ccc(NC(=O)CSc2ccccn2)cc1	15	i	i	i	i	i
S=c1[nH]nc(-c2ccco2)n1/N=C/c1ccc(Cl)cc1	13	i	i	i	i	i
CCOCC(=O)Nc1nc(C)cc(C)n1	11	i	i	i	i	i
Cc1ccc(/C=C/C(=O)NCCCc2ccccc2)cc1	19	i	i	i	i	i
SMILES	Wee1 degr inh	p97 ATPase inh	HSV replic up	Hsp70 act	Redox H2O2 prof	Wee1 stab conf
CNC(=S)NCc1ccc2[nH]c3c(c2c1)CCCC3	11	i	i	i	i	i
Cn1c(SCC(=O)NCc2ccc3c(c2)OCO3)nnc1-c1c[nH]c2ccccc12	i	i	i	i	i	nt
COc1ccc(-c2cc(-c3ccccc3O)[nH]n2)cc1	i	i	i	i	i	nt
COCCOc1cnn(-c2cc(Oc3ccc(C)cc3)ncn2)c(=O)c1Cl	12	i	i	i	i	i
COCCNC(=O)CN(CC1CCCO1)C(=O)CCC(=O)Nc1ccccn1 (configuration not stated)	11	i	i	i	i	i
COc1ccc(NC(=S)Nc2ccccc2C(F)(F)F)cc1	17	i	i	i	i	i
O=C(NCCCN1CCCCC1)c1ccc2c(c1)NC(=O)C(N1CCCCC1)S2 (configuration not stated)	i	i	i	i	i	nt
